Assay results reported in PubChem BioAssay (NCATS).

Assay: qHTS profiling of the MIPE4 collection as inhibitors of Plasmodium falciparum (3D7) proliferation (AID 743344);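 also: scaled between DMSO vehicle wells and 0.29 µM artemisinin as full inhibition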
Conditions: P. falciparum 3D7 in erythrocytes, SYBR Green DNA fluorescence, 72 h; at 28.5 µM unless noted
In short: (§1)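 Erythrocytes infected with P. falciparum (0.3% parasitemia, 2.5% hematocrit) incubated with compounds 72 h at 37 C, 5% CO2. Lysis with saponin/Triton buffer containing SYBR Green I, overnight at room temperature in the dark; DNA fluorescence (485/535 nm) normalised to 0.29 uM artemisinin and DMSO.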

SMILES | parasite growth, % of DMSO control
O=C(NCCCCN1CCOCC1)c1cc2ccccc2o1 | 89%
CC(=O)O[C@]1(C(C)=O)CC[C@H]2[C@@H]3C=C(Cl)C4=CC(=O)[C@@H]5C[C@H]5[C@]4(C)[C@@H]3CC[C@@]21C | 21.6%
CCC[C@H](Nc1nc(-c2ccc(NC(=O)NCC)c(OC)c2)ncc1C)c1cccnc1 | 4.72%
COc1cc2nc(-c3cc(F)ccc3O)nc(N[C@@H]3CNC[C@@H]3C(C)(C)O)c2cc1OC | 6.37%
O=C(Nc1cccc2c(=O)cc(-c3nn[nH]n3)oc12)c1ccc(OCCCCc2ccccc2)cc1 | 8.12%
CN1CCC(COc2cnc(-c3cccc(Cn4nc(-c5cccc(C#N)c5)ccc4=O)c3)nc2)CC1 | 10.4%
CC(C)Oc1cc(Nc2nc(N[C@@H](C)c3ccc(F)cn3)ncc2Cl)[nH]n1 | 9.44%
CC[C@]1(O)C[C@H]2CN(CCC3=c4ccccc4=N[C]3[C@@](C(=O)OC)(c3cc4c(cc3OC)N(C)[C@H]3[C@@](O)(C(N)=O)[C@H](O)[C@]5(CC)C=CCN6CC[C@]43[C@@H]65)C2)C1 | 18.7%
CCOC(=O)N1CCN([N+]([O-])=NOc2cc(ON=[N+]([O-])N3CCN(C(=O)OCC)CC3)c([N+](=O)[O-])cc2[N+](=O)[O-])CC1 | 56.9%
CCOC(=O)[C@H](CCc1ccccc1)N[C@@H](C)C(=O)N1CCCC1C(=O)O (some centres not stated) | 53.7%
Cc1ccc(NC(=O)Nc2cc(C(F)(F)F)ccc2F)cc1Nc1ccc2c(c1)NC(=O)C2=Cc1ccc[nH]1 | 8.05%
C=C[C@@H]1CN2CCC1C[C@@H]2C(O)c1ccnc2ccc(OC)cc12 (some centres not stated) | 8.37%
CN1CCN2c3ncccc3Cc3ccccc3C2C1 (configuration not stated) | 85.3%

Assay: qHTS profiling of the MIPE4 collection as inhibitors of Plasmodium falciparum (DD2) proliferation (AID 743345)
Conditions: P. falciparum Dd2 in erythrocytes, SYBR Green DNA, 72 h; at 28.5 µM unless noted
In short: as §1

SMILES | parasite growth remaining, % of DMSO control (lower = more inhibition)
Cc1cnc(CNC(=O)c2c(=O)c3ccc(N4CCCN(C)CC4)nc3n3c2sc2ccccc23)cn1 | 8.18% [at 9.64 µM]
CCC[C@H](N[C@@H](C)C(=O)N1[C@@H]2CCCC[C@H]2C[C@H]1C(=O)O)C(=O)OCC | 77.5%
CCn1c(-c2nonc2N)nc2cncc(CNC3CCNCC3)c21 | 89.6%
Cn1c(=O)c(-c2c(Cl)cccc2Cl)cc2cnc(Nc3cccc(C(=O)O)c3)nc21 | 13.6%
O=C1NC(=O)C(c2cnc3ccccn23)=C1c1cn2c3c(cccc13)CN(C(=O)N1CCOCC1)CC2 | 88%
Cc1c(-c2cccc3c(CCCOc4cccc5ccccc45)c(C(=O)O)n(Cc4cccnc4)c23)c(COc2ccc(N3CCN([S+](=O)([O-])N(C)C)CC3)cc2)nn1C | 7.43%
O=C(Nc1cccc(C(F)(F)F)c1)Nc1cc(S(=O)(=O)NC2CC2)ccc1-c1ccsc1 | 82.2%
CC(=O)NCCC(=O)N[C@@H](CCC(N)=O)C(=O)N[C@@H](CO)C(=O)N[C@@H](CCC(N)=O)C(=O)N[C@@H](CCC(N)=O)C(=O)N[C@H](C(=O)N[C@@H](Cc1ccccc1)C(=O)N[C@]1(C)CCCCCCC=CCCC[C@@](C)(C(=O)N[C@@H](CCC(N)=O)C(=O)N[C@@H](CC(N)=O)C(N)=O)NC(=O)[C@H](CC(C)C)NC(=O)[C@H](CC(C)C)NC(=O)[C@@H](CCCNC(=N)N)NC(=O)[C@H](Cc2c[nH]c3ccccc23)NC(=O)[C@H](CC(C)C)NC(=O)[C@H](CC(N)=O)NC1=O)[C@H](C)O | 41.2%
C=C1c2cccc(O)c2C(O)=C2C(=O)[C@@]3(O)C(O)=C(C(N)=O)C(=O)[C@@H](N(C)C)[C@@H]3[C@@H](O)[C@H]12 | 36.4%
C[C@@]1(c2cc(-c3cncnc3)c(F)cc2F)CCSC(N)=N1 | 44.7%
Cc1cc(CS(=O)(=O)c2ccccc2)cc(OCc2ccc(CN3CCC[C@H]3CO)cc2)c1 | 30.3%
O=C1Nc2ccc(I)cc2C1=Cc1cc(Br)c(O)c(Br)c1 | 30.6%
CCc1cccc(CC)c1NC(=O)N1Cc2[nH]nc(NC(=O)c3ccc(N4CCN(C)CC4)cc3)c2C1 | 82.8%
Nc1[nH]nc2nnc(-c3c(-c4ccccc4)nn4ccccc34)cc12 | 97%
Cc1nc(NC(=O)N2CCC[C@@H]2C(N)=O)sc1-c1csc(C(C)(C)C)n1 | 80.7%
CCCCc1ccc(NS(=O)(=O)c2ccc(C)c(C(=O)N3CCN(c4cccc(C)c4C)CC3)c2)cc1 | 99.3%
CCNC(=O)c1noc(-c2cc(C(C)C)c(O)cc2O)c1-c1ccc(CN2CCOCC2)cc1 | 7.71%
N#CC1(c2cccc(C(=O)Nc3cc(Oc4ccc5nc(NC(=O)C6CC6)sc5n4)ccc3F)c2Cl)CC1 | 28.8%
CC1C(=O)OC2C(O)C34C5CC(C(C)(C)C)C36C(OC(=O)C6O)OC4(C(=O)O5)C12O (configuration not stated) | 94.5%
